Results on seven compounds are retold here after PubChem BioAssay (Tox21).

Assay [1] is described as follows: qHTS assay to identify small molecule agonists of the hypoxia (HIF-1) signaling pathway - cell viability counter screen (AID 1224844; calls by dose curve; further: nearly all actives have a fitted effect of over 50% in size). Put shortly:
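Luminescent ATP content (CellTiter-Glo, 30 min, room temperature) served as the viability measure in HRE-bla ME-180 cells exposed to compounds for 17 hrs in low-serum medium (0.5% dialyzed FBS).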
(In general: qHTS replaces the single test concentration by a dilution series.)

Assay [2] can be described thus: qHTS assay to identify small molecule agonists of H2AX (AID 1224845; active means well fitted activation curve with a large enough effect in the signal ratio in the repeat runs, not every such curve was filed as active; the % refers to the signal ratio). Put shortly: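 Wild-type CHO-K1 cells plated overnight, then exposed 3 hr at 37C to compounds at 15 concentrations (0.76% DMSO). Lysed, then HTRF anti-pH2AX(S139)-cryptate/anti-H2AX-d2 detection after 24 hr at room temperature; emissions 665 and 620 nm.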
The nature of assay [3]: qHTS assay to identify small molecule agonists of the hypoxia (HIF-1) signaling pathway (AID 1224846; active means well fitted activation curve with a large enough effect in the signal ratio in the repeat runs, not every such curve was filed as active; the % refers to the signal ratio). Put shortly: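 Measured by blue/green FRET after loading CCF4-AM: beta-lactamase expressed from a hypoxia response element in ME-180 cells. Test agents were delivered in DMSO and left 17 hrs; cells had been plated 5 hrs earlier in low-serum (0.5% dialyzed FBS) medium.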

The nature of assay [4]: qHTS assay to identify small molecule agonists of H2AX - cell viability counter screen (AID 1224847; calls by dose curve; further: top concentration of the series differs between compounds; nearly all actives have a fitted effect of over 30% in size). A digest of the protocol: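 For this counter screen, overnight-attached CHO-K1 cells received test compounds (15 concentrations, 0.76% DMSO final); 3 hr later at 37C, CellTiter-Glo reagent was added and luminescence recorded after 30 min at room temperature.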
A short description of assay [5]: qHTS assay to identify small molecule antagonists of the estrogen related receptor (ERR) signaling pathway from Tox21 library (AID 1224848). Further: nearly all actives have a fitted effect of over 50% in size. Further: potency means the concentration at half of the fitted maximal effect. Put shortly: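 Screening used an ERR reporter line supplied by NTP, exposed for 18 h at 37 C to library compounds delivered in DMSO. Signal was luciferase luminescence developed with ONE-Glo at room temperature for 30 min.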

Assay [6] is described as follows: qHTS assay to identify small molecule agonists of the estrogen related receptor (ERR) signaling pathway from Tox21 library (AID 1224849; calls by dose curve; further: nearly all actives have a fitted effect of over 15% in size). The note with it: ERR reporter cell line, ONE-Glo luciferase, 18 h; at 92.4 µM (top of the series) unless noted. A digest of the protocol: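 We plated ERR reporter cells, waited 6 h, added compounds in DMSO by pin tool and incubated them 18 h at 37 C. ONE-Glo was then added and luminescence read after 30 min.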

Assay [7] can be described thus: qHTS RealTime-Glo MT Cell Viability Assay in HepG2 cells - 24 hour (AID 1224867). Further: nearly all actives have a fitted effect of over 50% in size. A digest of the protocol: (§1)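 HepG2 suspension premixed with RealTime-Glo reagents is plated at 600 cells per well and left 5 h at 37 C/5% CO2. Compounds in DMSO then go in, and bioluminescence reflecting viable cell number is recorded over 40 h.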
The nature of assay [8]: qHTS RealTime-Glo MT Cell Viability Assay in HEK293 cells - 32 hour (AID 1224868). Further: nearly all actives have a fitted effect of over 50% in size. Further: potency means the concentration at half of the fitted maximal effect. Put shortly: (§2)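 Reads taken at 0, 8, 16, 24, 32 and 40 h from the same wells. HEK293 cells (600/well) carried RealTime-Glo reagents from seeding, with compound added after a 5 h settle at 37 C.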
A short description of assay [9]: A CellTox Green Cytotoxicity Assay to monitor cytotoxicity in HEK293 cells - 0 hour (AID 1224869). Further: nearly all actives have a fitted effect of over 50% in size. A digest of the protocol:
(§3)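 Each value comes from one timepoint of a single continuous run in which HEK293 cells with CellTox Green were exposed to compound for up to 40 h at 37 C, dye fluorescence rising with cell death.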

A short description of assay [10]: qHTS RealTime-Glo MT Cell Viability Assay in HepG2 cells - 40 hour (AID 1224870). Further: nearly all actives have a fitted effect of over 50% in size. Put shortly: (§4)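 HepG2 cells mixed with RealTime-Glo MT reagents (NanoLuc plus cell-permeant prosubstrate) were seeded at 600 cells/well, incubated 5 h at 37 C/5% CO2, then pinned with compounds in DMSO; nonlytic luminescence tracked viability during 40 h treatment.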
Assay [11] in a line: A CellTox Green Cytotoxicity Assay to monitor cytotoxicity in HEK293 cells - 40 hour (AID 1224871). Further: nearly all actives have a fitted effect of over 45% in size. A digest of the protocol:
as §3

Assay [12] is described as follows: qHTS RealTime-Glo MT Cell Viability Assay in HEK293 cells - 16 hour (AID 1224872). Further: nearly all actives have a fitted effect of over 50% in size. Further: potency means the concentration at half of the fitted maximal effect. Put shortly: as §2
The nature of assay [13]: qHTS RealTime-Glo MT Cell Viability Assay in HepG2 cells - 8 hour (AID 1224873). Further: nearly all actives have a fitted effect of over 55% in size. Put shortly:
as §4

Assay [14] is described as follows: qHTS RealTime-Glo MT Cell Viability Assay in HEK293 cells - 40 hour (AID 1224874). Further: nearly all actives have a fitted effect of over 50% in size. Further: potency means the concentration at half of the fitted maximal effect. To be noted: RealTime-Glo luminescence; max response: active compounds read low. A digest of the protocol:
(§5)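 qHTS format; HEK293 cells with NanoLuc/prosubstrate reagent, 37 C/5% CO2 for 5 h pre-dosing; compounds 23 nL in DMSO; luminescence at each time point reflects viable cells.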

The nature of assay [15]: A CellTox Green Cytotoxicity Assay to monitor cytotoxicity in HEK293 cells - 24 hour (AID 1224875). Further: nearly all actives have a fitted effect of over 45% in size. Put shortly:
as §3

Assay [16] can be described thus: qHTS RealTime-Glo MT Cell Viability Assay in HepG2 cells - 32 hour (AID 1224877). Further: nearly all actives have a fitted effect of over 55% in size. A digest of the protocol:
as §1

A short description of assay [17]: A CellTox Green Cytotoxicity Assay to monitor cytotoxicity in HepG2 cells - 40 hour (AID 1224879). Further: nearly all actives have a fitted effect of over 40% in size. A digest of the protocol: (§6)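 Continuous culture of HepG2 cells with a membrane-impermeant DNA dye; rising fluorescence marks dead cells. Compound exposure lasted up to 40 h at 37 C, with reads every 8 h from 0 h.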
A short description of assay [18]: qHTS RealTime-Glo MT Cell Viability Assay in HEK293 cells - 0 hour (AID 1224880). Further: top concentration of the series differs between compounds; nearly all actives have a fitted effect of over 45% in size. A digest of the protocol:
as §5

A short description of assay [19]: A CellTox Green Cytotoxicity Assay to monitor cytotoxicity in HepG2 cells - 16 hour (AID 1224876). Further: nearly all actives have a fitted effect of over 45% in size. A digest of the protocol:
as §6

Assay [20] is described as follows: A CellTox Green Cytotoxicity Assay to monitor cytotoxicity in HepG2 cells - 24 hour (AID 1224878). Further: nearly all actives have a fitted effect of over 45% in size. Put shortly: as §6

Unmarked numbers belong to inactive results. Results filed as inconclusive are left out. Active and inactive are the calls of the source. Unless noted, the call rests on the fitted dose curve; in most records, active means well fitted curve in the direction sought with a large enough effect in the repeat runs; inconclusive means weak or mixed curves; inactive means no such curve, though single readings can be large; an effect the other way counts as inactive or inconclusive.
On the % scale 0 is the no-effect control and ±100 the full control effect.

In the case of `CC(C)(C)c1cc(O)c(C(C)(C)C)cc1O`, the Potency result in assay [1], in assay [2], in assay [4], in [7], in [9] and in [10] was “inactive” each time. For the same compound, the Potency entry in assay [11], in assay [13], in assay [15], in [16], in assay [17] and in assay [18] was “inactive” in each case. In [3], the result was inactive. For the same compound, the Potency was 24.3 µM (active) in assay [5], 24.5 µM (active) in assay [8], 17.4 µM (active) in [12] and 30.9 µM (active) in assay [14]. For the same compound, the activity change, positive = activation in assay [6] was -60.5%.
`O=C(O)COC(=O)Cc1ccccc1Nc1c(Cl)cccc1Cl`: the Potency entry in assay [1], in assay [2], in assay [4], in assay [5], in assay [7] and in assay [8] was “inactive” each time. Further, the Potency entry in [9], in assay [10], in assay [11], in [13], in [15] and in [19] was “inactive” throughout. In addition, the Potency entry in [16], in assay [20] and in assay [17] was “inactive” in each case. Also, the result in [3] was inactive. The activity change, positive = activation in assay [6] is 1.12% [at 42.5 µM]. Further, in assay [14], the max response is 5.48%.
Turning to `CCN(CC)C(C)=O`, the Potency result in assay [1], in assay [2], in assay [4], in assay [5], in [7] and in assay [8] was “inactive” each time. The Potency entry in assay [9], in assay [10], in assay [11], in assay [13], in [15] and in [19] was “inactive” each time. Moreover, the Potency result in assay [16], in [20], in assay [17] and in assay [18] was “inactive” in each case. Moreover, the compound was classed as inactive in assay [3]. The activity change, positive = activation in assay [6] was 2.9%. For the same compound, the max response in assay [14] is 1.69%.
With `CC(C)NCC(O)c1cc(O)cc(O)c1` (configuration not stated), the Potency entry in [1], in [2], in assay [4], in assay [5], in assay [7] and in assay [8] was “inactive” in each case. Moreover, the Potency result in assay [9], in assay [10], in assay [11], in [12], in assay [13] and in assay [15] was “inactive” each time. Further, the Potency result in [19], in assay [16], in [20], in assay [17] and in [18] was “inactive” in each case. For the same compound, in assay [3], the result was inactive. Also, the activity change, positive = activation in assay [6] is 10.5% [at 42.5 µM]. Further, the max response in [14] was 1.47%.
Regarding `Cn1c(NCCN(CCO)CCCc2ccc([N+](=O)[O-])cc2)cc(=O)n(C)c1=O`, the Potency result in assay [1], in assay [2], in [4], in assay [5], in [7] and in assay [8] was “inactive” throughout. Further, the Potency entry in assay [9], in assay [10], in assay [11], in assay [12], in assay [13] and in [15] was “inactive” in each case. The Potency entry in assay [16], in assay [20], in assay [17] and in assay [18] was “inactive” throughout. Also, the compound was classed as inactive in assay [3]. In addition, the activity change, positive = activation in assay [6] is 4.48% [at 42.5 µM]. Also, in [14], the max response is -12.1%.
In the case of `C=CCCCCCC`, the Potency result in assay [1], in assay [2], in assay [4], in assay [5], in assay [7] and in assay [8] was “inactive” each time. The Potency entry in [9], in assay [10], in [11], in assay [12], in assay [13] and in assay [15] was “inactive” throughout. Moreover, the Potency entry in [19], in assay [16], in assay [20], in assay [17] and in assay [18] was “inactive” in each case. Moreover, the compound was called inactive in assay [3]. Further, the activity change, positive = activation in [6] is 4.67%. In addition, the max response in assay [14] is 9.99%.
Take `CN1CCC(OC(c2ccccc2)c2ccccc2)CC1`: the Potency entry in assay [1], in assay [2], in assay [4], in [7], in assay [8] and in assay [9] was “inactive” in each case. Further, the Potency result in assay [10], in [11], in assay [12], in assay [13], in assay [15] and in assay [19] was “inactive” each time. Further, the Potency entry in assay [16], in assay [20], in [17] and in assay [18] was “inactive” throughout. Further, the compound was classed as inactive in assay [3]. The max response in [14] was -5.84%.
